Only some compounds are listed: those with a hit (about 0.49% of all), similar ones and a draw of the others.
CCT chaperon mod: High-Throughput Screening for Modulators of Cytosolic Chaperonin Activity. AID 651819, 2012. hit rate 0.3% among 360,000. activity change, % (test concentration not listed), hits read low. purified chaperonin ATPase assay, HTRF ADP detection, 30 min; in the data active means activity change below about -30%; further: on the % scale 0 is the no-effect control and ±100 the full control effect
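Enzyme 40 or 20 nM (batch-dependent) in Tris pH 7.4/KCl/MgCl2/DTT; cpd 76 uM single point; ATP 10 uM; 30 min 37 °C; Transcreener ADP HTRF detection, 30 min RT; ratio 665/615.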
ASM inhibitor: Inhibitors of Secretory Acid Sphingomyelinase (S-ASM): qHTS; Sphingomyelin phosphodiesterase (Homo sapiens), P17405; AID 504937, 2011; placental ASM, HMU-PC fluorogenic substrate, 60 min; Potency, µM (doses to about 57.5 µM), inactives show top-dose activity change, negative = inhibition, usual class: inhibitors; hit rate 0.006% among 340,000; further: potency means the concentration at half of the fitted maximal effect
Target sequence (P17405 47-631 limits assumed): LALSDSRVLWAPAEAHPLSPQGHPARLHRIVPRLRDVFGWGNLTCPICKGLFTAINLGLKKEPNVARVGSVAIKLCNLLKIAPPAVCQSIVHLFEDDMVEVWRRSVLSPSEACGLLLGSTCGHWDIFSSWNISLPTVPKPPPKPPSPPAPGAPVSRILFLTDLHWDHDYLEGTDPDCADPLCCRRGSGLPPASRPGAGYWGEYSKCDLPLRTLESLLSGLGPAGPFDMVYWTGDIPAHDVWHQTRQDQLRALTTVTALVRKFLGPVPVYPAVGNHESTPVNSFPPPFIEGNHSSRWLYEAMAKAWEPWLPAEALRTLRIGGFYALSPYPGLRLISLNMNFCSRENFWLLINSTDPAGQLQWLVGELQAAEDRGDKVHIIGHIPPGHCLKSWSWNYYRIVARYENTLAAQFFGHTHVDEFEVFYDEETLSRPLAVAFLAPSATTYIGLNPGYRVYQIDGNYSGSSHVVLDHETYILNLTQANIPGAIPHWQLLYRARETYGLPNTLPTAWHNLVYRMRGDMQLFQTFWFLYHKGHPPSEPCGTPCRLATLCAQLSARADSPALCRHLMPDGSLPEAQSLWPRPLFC
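qHTS format. ASM enzyme prepared from human placenta hydrolyses the fluorogenic substrate HMU-PC0 (9 uM final) over 60 min at 37 °C after a 10 min compound preincubation.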
Tb PFK inh-1: qHTS Assay to Find Inhibitors of T. brucei phosphofructokinase | ATP-dependent 6-phosphofructokinase (Trypanosoma brucei brucei), O15648 | AID 485367, 2010 | hit rate 0.17% among 330,000 | Potency, µM (titrated, usually from 57.5 µM), inactives show at the highest dose activity, negative = inhibition, hits mostly inhibitors | T. brucei PFK, ADP-Glo luminescence;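 further: potency means the concentration at half of the fitted maximal effect; 0% = uninhibited 1x PFK enzyme wells and -100% = no-enzyme wells; nearly all actives have a fitted effect of over 60% in size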
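Compounds were pin-transferred as a titration series up to 57 uM into substrate buffer (0.5 mM F6P, 0.1 mM ATP, pH 8.0), then 1.25 nM PFK was added and reactions ran 45 min before ADP-Glo detection.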
Chronic BCR inh: qHTS Assay to Find Inhibitors of Chronic Active B-Cell Receptor Signaling; ABC-DLBCL IkBa-CBG/CBR reporter, luminescence ratio, 4 h; Potency, µM (top dose mostly 46.1 µM), for the others: top-dose activity change, negative = inhibition, actives largely listed as inhibitors; hit rate 0.05% among 340,000; AID 493014, 2011; active means well fitted inhibition curve with a large enough effect in the signal ratio, with a control signal flat, not every such curve was filed as active; inconclusive means small, poorly fitted or top-dose-only effect, or effect the other way, or a change in a side signal; the % refers to the signal ratio;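 further: potency means the concentration at half of the fitted maximal effect; plate controls were basal doxycycline-induced cells for no effect and cells given 10 µM MG132 for full effect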
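Cell line TMD8 (human ABC DLBCL), stably expressing tet-inducible CBG68-IkBa fusion and CBR; IMDM/0.5% FBS; cpd up to 46 uM; dox induction, 4 h, 37C/5% CO2; dual luminescence; green/red ratio; MG132 control.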
TCR act: Activators of T cell receptors: qHTS campaign | primary human leukocytes, anti-CD3, IL-2 HTRF, 48 h | Potency, µM (series often up to 9.22 µM), for the others: top-dose activation of IL-2 secretion, most hits filed as activators | 330,000 tested, under 10 active | AID 504894, 2011; further: % of control where 0% means no effect
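Primary human leukocytes incubated 48 hr with anti-CD3 beads plus compound, without co-stimulation. Secreted IL-2 measured by HTRF (europium cryptate/d2 anti-IL-2 pair, 320 nm excitation, 665 nm emission).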
TbPFK ATP: Tb PFK orthogonal confirmatory assay using ATP depletion (Kinase-Glo Plus) as an alternative measure of Tb PFK activity: Hit Validation; hit rate 47% among 1,100; shares compounds with Tb PFK inh-1; Potency, µM (series often up to 57.5 µM), without a hit: at the top dose inhibition; AID 504636, 2011; Tb PFK enzyme, ATP depletion, Kinase-Glo Plus luminescence; calls by dose curve; further: potency means the concentration at half of the fitted maximal effect; nearly all actives have a fitted effect of over 60% in size
Tb PFK inh-2: Inhibitors of T. brucei phosphofructokinase: Hit Validation; shares compounds with Tb PFK inh-1; purified T. brucei PFK, ADP-Glo luminescence, 45 min; Potency, µM (titrated, usually from 57.5 µM), without a hit: top-dose activity change, negative = inhibition, usual class: inhibitors; hit rate 41% among 1,100; AID 504637, 2011;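 further: potency means the concentration at half of the fitted maximal effect; plate controls were full PFK enzyme control for no effect and no enzyme control for full effect; nearly all actives have a fitted effect of over 60% in size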
Active calls of the source: *; ? = inconclusive; nt = no result given; [ ] = dose if it differs, or a comment. Unless noted, the call rests on the fitted dose curve; in most records, active means well fitted curve in the direction sought with a large enough effect; inconclusive means small, poorly fitted or top-dose-only effect, or another doubt; inactive means no such curve, though single readings can be large; an effect the other way counts as inactive or inconclusive.

SMILES	CCT chaperon mod	ASM inhibitor	Tb PFK inh-1	Chronic BCR inh	TCR act	TbPFK ATP	Tb PFK inh-2
C=CCSc1nc2sc3c(c2c(=O)n1CC)CCc1ccccc1-3	0	0%	13µM*	-1%	2%	6.7µM*	11µM*
CCc1ccc(CNCCc2ccc(F)cc2)cc1	1	1%	-2%	-1%	-4%[46.1 µM]	nt	nt
Fc1ccc(CCNCc2ccc(Cl)c(Cl)c2)cc1	-5	1%	?	2%	-6%	15µM*	27µM*
O=C(COc1ccc(Cl)cc1)OCC(=O)c1ccc[nH]1	-1	1%	?	-1%	0%	18%	?
COc1ccc(C(c2nnnn2-c2c(C)cccc2C)N2CCC3(CC2)C(=O)NCN3c2ccccc2)cc1 (stereo not drawn)	0	nt	nt	nt	nt	nt	nt
COc1cccc(OC)c1-c1nn2c(-c3cc(-c4ccccc4)n[nH]3)nnc2s1	1	-1%	?	1%	4%	-22%	?
COc1cc(/C=C(\C#N)c2nc3ccccc3s2)cc([N+](=O)[O-])c1O	-3	?	?	3%	-2%	-27%	?
COC(=O)[C@@H]1N=C(c2ccc(OC)cc2)O[C@]12C(=O)N(C)c1ccc(Cl)cc12	0	nt	nt	nt	nt	nt	nt
O=c1oc2cccnc2n1CCS(=O)(=O)c1ccc(F)cc1	1	-5%	-3%	?	3%	nt	nt
CC(=O)N(C1=C(Cl)C(=O)c2ccccc2C1=O)C1CCCCC1	4	-1%	0.67µM*	?	3%	0.38µM*	0.38µM*
O=C1c2cccc(N3CCNCC3)c2C2CCCCN12 (stereo not drawn)	2	nt	nt	nt	nt	nt	nt
Cn1c(Oc2ccccc2NCc2cc(Br)ccc2O)cc(=O)n(C)c1=O	-3	-4%	?	?	2%	19µM*	13µM*
O=C1C2CC=C(Cl)CC2C(=O)N1CCCCCCN1C(=O)C2CC=C(Cl)CC2C1=O (stereo not drawn)	2	-5%	?	?	4%	?	?
O=C(OCc1ccc(Cl)c(Cl)c1)c1cnccn1	-1	0%	?	-3%	0%	24µM*	27µM*
O=C(CSCc1ccccc1Cl)Nc1ccc2c(c1)OCCO2	-1	2%	-5%	?	2%	nt	nt
COc1ccccc1NS(=O)(=O)c1cc(NC(=O)c2sccc2C)ccc1N1CCCC1	2	-2%	?	2%	-9%	12µM*	24µM*
NN1C(=O)/C(=C2/Sc3ccccc3N2CCCS(=O)(=O)O)SC1=S	0	7%	30µM*	2%	nt	19µM*	?
CCOC(=O)c1cc2c(cn1)[C@H](CCO)NC2	2	3%	nt	nt	-11%	nt	nt
CCn1c(N)c(C(=O)NC)sc1=S	2	1%	?	6%	7%	9.5µM*	19µM*
CC(C1CC2CCC1C2)n1c(-c2cccs2)n[nH]c1=S (stereo not drawn)	-1	-1%	1%	?	1%	nt	nt
Cc1ccc2c(c1)sc(C)[n+]2CCCS(=O)(=O)[O-]	-5	7%	?	?	1%	-16%	1%
O=S(=O)(c1ccccc1)N1Cc2ccccc2-n2nncc2C1	-2	nt	nt	nt	nt	nt	nt

Source: PubChem BioAssay
